Reference: the supplement of paper PMC10849652
The full data set covers some 8,800 targets. This sample favours those with a hit. About 0.5% of all pairs of compound and target were hits.

These targets were tested with CCN(CCCOc1ccc2c(Nc3cc(CC(=O)Nc4cccc(F)c4)[nH]n3)ncnc2c1)CCOP(=O)(O)O [barasertib] (assay: log2 fold change, soluble protein after heating vs DMSO (PISA); higher = thermal stabilisation; K562 lysate, 10 uM; active = over 0.2 and 3.5 SD of the protein, either way, in both replicates (recomputed)).
Method in brief: (§1)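 Soluble protein was defined as the supernatant remaining after 21,000xg for 90 min, following pooling of heated aliquots and adjustment to 0.5% NP-40 at 4°C. Before that, crude K562 extract at 1 mg/mL protein in PBS pH 7.4 with 1 mM MgCl2 was treated with 10 μM compound for 30 min and heated for 3 min across 48°C-58°C. Quantification used TMTpro 16plex LC-MS/MS with channel sums equalised, and values are log-two fold changes in thermal stability relative to solvent controls from duplicates.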

Chain of UniProt Q8NFF5 (Q8NFF5 whole entry, looked up): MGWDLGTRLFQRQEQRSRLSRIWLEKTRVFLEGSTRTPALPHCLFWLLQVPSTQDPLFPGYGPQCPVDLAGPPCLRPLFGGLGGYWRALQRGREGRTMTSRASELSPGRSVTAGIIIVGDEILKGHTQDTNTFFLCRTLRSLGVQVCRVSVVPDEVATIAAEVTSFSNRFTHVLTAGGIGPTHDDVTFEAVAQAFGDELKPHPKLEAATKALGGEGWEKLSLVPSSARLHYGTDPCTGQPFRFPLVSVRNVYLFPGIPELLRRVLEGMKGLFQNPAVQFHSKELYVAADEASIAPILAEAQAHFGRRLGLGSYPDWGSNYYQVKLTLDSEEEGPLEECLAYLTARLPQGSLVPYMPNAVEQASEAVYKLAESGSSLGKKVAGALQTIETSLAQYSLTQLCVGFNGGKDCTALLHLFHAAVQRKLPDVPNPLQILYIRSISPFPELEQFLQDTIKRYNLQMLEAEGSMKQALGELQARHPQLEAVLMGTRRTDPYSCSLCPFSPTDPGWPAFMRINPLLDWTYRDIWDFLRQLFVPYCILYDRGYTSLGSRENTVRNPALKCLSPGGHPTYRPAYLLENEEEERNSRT
Chain of UniProt P51116 (P51116 whole entry, looked up): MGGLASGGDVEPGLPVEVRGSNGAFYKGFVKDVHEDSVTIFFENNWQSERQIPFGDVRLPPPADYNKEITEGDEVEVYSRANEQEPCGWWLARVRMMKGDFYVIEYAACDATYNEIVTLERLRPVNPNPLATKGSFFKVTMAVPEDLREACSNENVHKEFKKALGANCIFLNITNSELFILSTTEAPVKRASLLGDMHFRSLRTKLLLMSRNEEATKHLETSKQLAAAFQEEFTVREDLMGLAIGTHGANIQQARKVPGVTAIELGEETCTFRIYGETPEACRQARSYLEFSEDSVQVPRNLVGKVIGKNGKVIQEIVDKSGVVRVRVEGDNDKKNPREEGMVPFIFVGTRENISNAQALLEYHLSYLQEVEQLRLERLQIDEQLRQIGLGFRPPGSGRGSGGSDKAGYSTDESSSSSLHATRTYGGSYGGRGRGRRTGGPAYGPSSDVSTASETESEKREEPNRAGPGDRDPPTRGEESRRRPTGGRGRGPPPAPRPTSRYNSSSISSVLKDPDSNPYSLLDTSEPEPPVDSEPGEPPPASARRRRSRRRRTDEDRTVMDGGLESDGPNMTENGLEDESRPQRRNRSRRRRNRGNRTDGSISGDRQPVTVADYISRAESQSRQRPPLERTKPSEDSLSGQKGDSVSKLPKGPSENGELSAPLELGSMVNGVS
Chain of UniProt P0C2W1 (P0C2W1 whole entry, looked up): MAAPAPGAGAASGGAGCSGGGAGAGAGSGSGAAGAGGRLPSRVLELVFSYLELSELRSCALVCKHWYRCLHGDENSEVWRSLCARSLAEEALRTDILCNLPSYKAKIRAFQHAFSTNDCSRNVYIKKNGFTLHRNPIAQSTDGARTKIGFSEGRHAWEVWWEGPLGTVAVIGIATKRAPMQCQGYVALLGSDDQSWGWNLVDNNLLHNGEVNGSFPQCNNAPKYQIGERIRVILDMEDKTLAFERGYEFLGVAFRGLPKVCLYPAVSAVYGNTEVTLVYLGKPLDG
Chain of UniProt Q6P2E9 (Q6P2E9 whole entry, looked up): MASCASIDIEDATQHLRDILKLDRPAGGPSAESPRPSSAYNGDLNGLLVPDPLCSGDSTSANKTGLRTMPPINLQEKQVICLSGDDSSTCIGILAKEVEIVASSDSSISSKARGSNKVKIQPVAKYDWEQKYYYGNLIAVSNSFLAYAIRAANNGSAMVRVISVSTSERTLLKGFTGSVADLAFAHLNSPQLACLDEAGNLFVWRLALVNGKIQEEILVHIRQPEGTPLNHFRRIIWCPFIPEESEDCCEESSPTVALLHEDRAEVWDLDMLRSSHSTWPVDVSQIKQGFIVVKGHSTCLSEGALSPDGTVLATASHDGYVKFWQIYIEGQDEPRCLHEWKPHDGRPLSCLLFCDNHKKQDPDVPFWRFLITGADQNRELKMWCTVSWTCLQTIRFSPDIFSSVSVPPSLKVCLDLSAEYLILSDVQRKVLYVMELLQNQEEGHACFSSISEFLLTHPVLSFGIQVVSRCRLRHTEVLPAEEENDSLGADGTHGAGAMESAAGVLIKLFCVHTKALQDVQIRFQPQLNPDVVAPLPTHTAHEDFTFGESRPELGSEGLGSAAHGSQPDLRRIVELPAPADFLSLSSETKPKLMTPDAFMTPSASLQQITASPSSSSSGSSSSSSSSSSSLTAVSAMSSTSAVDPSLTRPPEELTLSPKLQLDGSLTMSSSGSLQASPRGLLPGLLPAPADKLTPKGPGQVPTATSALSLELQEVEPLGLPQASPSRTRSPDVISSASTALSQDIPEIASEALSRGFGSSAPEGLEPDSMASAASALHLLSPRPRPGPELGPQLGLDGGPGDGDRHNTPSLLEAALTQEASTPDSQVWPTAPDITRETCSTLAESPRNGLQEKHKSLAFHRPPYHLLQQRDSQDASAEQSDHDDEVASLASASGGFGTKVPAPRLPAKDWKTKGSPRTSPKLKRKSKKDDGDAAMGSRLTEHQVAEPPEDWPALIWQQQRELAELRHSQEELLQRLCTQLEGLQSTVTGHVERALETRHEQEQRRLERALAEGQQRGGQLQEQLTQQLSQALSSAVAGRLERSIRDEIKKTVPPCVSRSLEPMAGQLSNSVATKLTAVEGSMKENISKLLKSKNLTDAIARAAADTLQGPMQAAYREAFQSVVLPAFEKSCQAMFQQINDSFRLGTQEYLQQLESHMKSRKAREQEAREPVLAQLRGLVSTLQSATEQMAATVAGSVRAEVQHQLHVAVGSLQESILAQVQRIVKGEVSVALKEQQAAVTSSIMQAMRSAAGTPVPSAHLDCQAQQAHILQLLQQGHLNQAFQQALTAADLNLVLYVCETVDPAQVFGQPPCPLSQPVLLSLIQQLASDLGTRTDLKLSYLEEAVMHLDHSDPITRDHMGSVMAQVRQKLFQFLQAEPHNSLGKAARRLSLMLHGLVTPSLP
Chain of UniProt Q9NPA0 (Q9NPA0 whole entry, looked up): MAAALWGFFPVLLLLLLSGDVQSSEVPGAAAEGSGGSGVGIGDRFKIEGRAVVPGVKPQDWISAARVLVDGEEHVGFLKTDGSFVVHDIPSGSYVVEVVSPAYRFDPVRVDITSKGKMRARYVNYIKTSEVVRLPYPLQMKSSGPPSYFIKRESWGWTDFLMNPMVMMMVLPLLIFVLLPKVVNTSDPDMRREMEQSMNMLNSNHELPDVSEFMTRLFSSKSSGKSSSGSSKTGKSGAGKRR
Chain of UniProt Q8NEZ5 (Q8NEZ5 whole entry, looked up): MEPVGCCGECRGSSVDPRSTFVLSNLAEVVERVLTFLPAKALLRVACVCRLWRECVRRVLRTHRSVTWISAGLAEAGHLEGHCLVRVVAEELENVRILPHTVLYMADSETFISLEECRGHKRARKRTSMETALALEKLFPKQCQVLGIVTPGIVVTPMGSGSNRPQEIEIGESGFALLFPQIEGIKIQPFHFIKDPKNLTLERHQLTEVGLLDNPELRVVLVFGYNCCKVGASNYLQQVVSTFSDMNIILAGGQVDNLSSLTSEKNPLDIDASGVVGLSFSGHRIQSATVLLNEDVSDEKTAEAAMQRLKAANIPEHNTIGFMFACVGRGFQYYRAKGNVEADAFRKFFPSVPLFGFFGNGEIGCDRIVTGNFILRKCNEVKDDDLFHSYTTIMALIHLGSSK
Chain of UniProt Q86YP4 (Q86YP4 whole entry, looked up): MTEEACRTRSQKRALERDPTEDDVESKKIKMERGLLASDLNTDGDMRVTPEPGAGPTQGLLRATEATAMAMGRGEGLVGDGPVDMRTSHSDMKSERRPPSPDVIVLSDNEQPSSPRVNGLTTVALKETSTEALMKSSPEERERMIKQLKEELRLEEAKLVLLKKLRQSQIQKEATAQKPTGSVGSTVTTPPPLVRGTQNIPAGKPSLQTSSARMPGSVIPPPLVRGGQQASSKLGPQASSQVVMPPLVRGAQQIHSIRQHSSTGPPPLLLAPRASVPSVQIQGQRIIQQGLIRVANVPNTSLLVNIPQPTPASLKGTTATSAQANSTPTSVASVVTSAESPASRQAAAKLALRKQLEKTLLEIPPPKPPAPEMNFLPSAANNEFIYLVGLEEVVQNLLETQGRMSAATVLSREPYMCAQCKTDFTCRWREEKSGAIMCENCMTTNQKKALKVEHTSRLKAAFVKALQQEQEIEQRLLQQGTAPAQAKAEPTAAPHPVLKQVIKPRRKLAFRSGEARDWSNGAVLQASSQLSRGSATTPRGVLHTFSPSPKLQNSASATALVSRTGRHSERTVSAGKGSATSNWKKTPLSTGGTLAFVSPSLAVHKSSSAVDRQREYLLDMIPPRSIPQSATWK
Chain of UniProt Q9UK97 (Q9UK97 whole entry, looked up): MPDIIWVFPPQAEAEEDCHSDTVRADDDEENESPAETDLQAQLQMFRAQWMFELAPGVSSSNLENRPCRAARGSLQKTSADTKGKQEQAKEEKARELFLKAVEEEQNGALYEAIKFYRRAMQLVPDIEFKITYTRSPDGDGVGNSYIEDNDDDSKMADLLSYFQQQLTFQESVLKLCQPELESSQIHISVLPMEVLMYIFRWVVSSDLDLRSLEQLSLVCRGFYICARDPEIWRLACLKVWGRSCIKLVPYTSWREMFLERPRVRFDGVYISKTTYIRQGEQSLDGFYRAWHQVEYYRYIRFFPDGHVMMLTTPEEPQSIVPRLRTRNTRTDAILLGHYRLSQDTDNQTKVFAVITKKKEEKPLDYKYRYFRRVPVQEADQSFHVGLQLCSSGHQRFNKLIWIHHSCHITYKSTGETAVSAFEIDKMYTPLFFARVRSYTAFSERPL
Chain of UniProt Q15125 (Q15125 whole entry, looked up): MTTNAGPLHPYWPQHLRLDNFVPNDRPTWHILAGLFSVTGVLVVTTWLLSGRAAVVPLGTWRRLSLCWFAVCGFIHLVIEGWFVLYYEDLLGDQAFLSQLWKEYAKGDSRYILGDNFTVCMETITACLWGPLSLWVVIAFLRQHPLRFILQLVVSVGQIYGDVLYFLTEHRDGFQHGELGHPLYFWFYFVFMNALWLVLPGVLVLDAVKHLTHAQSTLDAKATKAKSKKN

log2 fold change, inactive:
ECI2 (UniProt O75521) 0.007
DYNC1I2 isoform 5 (UniProt Q13409) -0.03
FLAD1 (UniProt Q8NFF5) -0.063
FBXO22 (UniProt Q8NEZ5) 0.025
EPB41, A0A2R8Y6D0 0.043
FAM120B (UniProt Q96EK7) -0.009
GAA (UniProt P10253) -0.063
FARSA (UniProt Q9Y285) -0.012
FBXO45 (UniProt P0C2W1) 0.031
EEFSEC (UniProt P57772) 0.031
EMP3 (UniProt P54852) 0.005
GATAD2A isoform 3 (UniProt Q86YP4) 0.008
EGLN1 (UniProt Q9GZT9) -0.025
FREM2 (UniProt Q5SZK8) 0.136
EXOC5 (UniProt O00471) 0.044
EIF2AK1 (UniProt Q9BQI3) 0.019
FXR1 (UniProt P51114) 0.01
FAT2 (UniProt Q9NYQ8) -0.001
EBP (UniProt Q15125) 0.069
FOXK1 (UniProt P85037) 0.025
FXR2 (UniProt P51116) -0.003
EIF2B4 (UniProt Q9UI10) 0.006
EMC7 (UniProt Q9NPA0) -0.006
GEMIN5 (UniProt Q8TEQ6) 0.004
DYRK1A (UniProt Q13627) 0.025
ESPL1 (UniProt Q14674) 0.054
FBXO9 (UniProt Q9UK97) 0.116
ELF2 (UniProt Q15723) -0.123
GAPVD1 isoform 6 (UniProt Q14C86) 0.01
FYN (UniProt P06241) 0.065
ERCC4 (UniProt Q92889) 0.163
EPB41, A0A2R8Y783 0.112
FBXO38 (UniProt Q6PIJ6) 0.052
FTSJ3 (UniProt Q8IY81) 0.006
DUS2 (UniProt Q9NX74) -0.026
EDC4 (UniProt Q6P2E9) 0.026
FDFT1 (UniProt P37268) 0.023

Each target was assayed with CC[C@@H]1C(=O)N(C)c2cnc(Nc3ccc(C(=O)NC4CCN(C)CC4)cc3OC)nc2N1C1CCCC1 in the same assay as above.
Method in brief: as §1

log2 fold change, inactive:
ECI2 (UniProt O75521) 0.059
DYNC1I2 isoform 5 (UniProt Q13409) -0.012
FLAD1 (UniProt Q8NFF5) 0.055
FBXO22 (UniProt Q8NEZ5) 0.011
EPB41, A0A2R8Y6D0 -0.108
FAM120B (UniProt Q96EK7) 0.01
GAA (UniProt P10253) -0.006
FARSA (UniProt Q9Y285) 0.091
FBXO45 (UniProt P0C2W1) -0.077
EEFSEC (UniProt P57772) -0.067
EMP3 (UniProt P54852) 0.066
GATAD2A isoform 3 (UniProt Q86YP4) 0.012
EGLN1 (UniProt Q9GZT9) -0.078
FREM2 (UniProt Q5SZK8) -0.072
EXOC5 (UniProt O00471) -0.036
EIF2AK1 (UniProt Q9BQI3) -0.016
FXR1 (UniProt P51114) -0.036
FAT2 (UniProt Q9NYQ8) 0.016
EBP (UniProt Q15125) 0.071
FOXK1 (UniProt P85037) -0.007
FXR2 (UniProt P51116) -0.021
EIF2B4 (UniProt Q9UI10) 0.04
EMC7 (UniProt Q9NPA0) 0.034
GEMIN5 (UniProt Q8TEQ6) -0.085
DYRK1A (UniProt Q13627) -0.047
ESPL1 (UniProt Q14674) 0.039
FBXO9 (UniProt Q9UK97) 0.135
ELF2 (UniProt Q15723) 0.005
GAPVD1 isoform 6 (UniProt Q14C86) -0.077
FYN (UniProt P06241) -0.351
ERCC4 (UniProt Q92889) 0.144
EPB41, A0A2R8Y783 -0.141
FBXO38 (UniProt Q6PIJ6) -0.121
FTSJ3 (UniProt Q8IY81) 0.011
DUS2 (UniProt Q9NX74) -0.033
EDC4 (UniProt Q6P2E9) -0.013
FDFT1 (UniProt P37268) 0.005
